Results as given in PubChem BioAssay (NCATS).
Records with an inconclusive call do not appear. Unmarked numbers belong to inactive results. Activity calls are given as the source filed them. Calls come from the whole dose curve; as a rule, active = well fitted curve in the direction sought with a large enough effect; inconclusive = small, poorly fitted or top-dose-only effect, or another doubt; inactive = no such curve, though single readings can be large; an effect the other way counts as inactive or inconclusive. *1 amine or outer side, *2 acyl side, *3 side chain or, on linkers, in order; H or OH if unused. Where a SMILES comes first, the peptide text is derived from it. [ ]: non-standard residue; d: D form. X4 = CC(C)=CCc1cc(C(O)C(N[*:1])C(=O)[*:2])ccc1O

What follows are compounds tested on HACAT (assay: qHTS assay to identify novel small-molecules to repurpose for Merkel cell carcinoma treatment (AID 1296009; note: nearly all actives have a fitted effect of over 60% in size)). Details: MCC and control cell lines, CellTiter-Glo viability, 72 h; series mostly up to 44.8 µM.
How it was run: (§1)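 72 hr, 37 degree celsius; NPC 8-pt / MIPE 11-pt dose response; compound pinned in DMSO; CellTiter-Glo, 10 min RT, luminescence; normalized to no-cell and DMSO controls.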

Compound | outcome
O=S(=O)(c1ccccc1)c1cnc2c(N3CCNCC3)cccc2c1 | inactive
CC(C)c1cc(C(=O)N2CC[C@H](NC(=O)C3CC3)C2)n[nH]1 | inactive
COc1cc(OC)c(/C=C/S(=O)(=O)Cc2ccc(OC)c(NCC(=O)O)c2)c(OC)c1 | inactive
O=C(Nc1nc2ccccc2n1CCc1ccccc1)c1ccccc1 | inactive

What follows are compounds tested on HEK293T in the same assay as above. Details: MCC and control cell lines, CellTiter-Glo viability, 72 h; at 44.8 µM (top of the series) unless noted.
How it was run: as §1

Compound | outcome
CC(=O)OC1CC2C3(C)CCC(OC(=O)CC(=O)O)C(C)(C)C3CCC2(C)C2(C)CCC(C3(C)CCC(=O)O3)C12 (stereo not given) | inactive [at 17.4 µM]
COC(=O)CC(C)(O)CC(=O)OCc1ccc(O[C@@H]2O[C@H](CO)[C@@H](O)[C@H](O)[C@H]2O)cc1 (stereo not given in full) | inactive [at 17.4 µM]
C=C1C(O)CC2C(C(=O)O)=COC(O[C@@H]3O[C@H](COC(=O)/C=C/c4ccc(O)cc4)[C@@H](O)[C@H](O)[C@H]3O)C12 (stereo not given in full) | inactive [at 17.4 µM]
COC(=O)CC(O)CC(O)/C=C/c1c(C)ccc2c1C(O)CC(C)C2 (stereo not given) | inactive
COc1cc(O)c2c(c1)C1=C[C@H](O)[C@@H](O)C[C@]1(C)OC2=O | inactive
CC(C)c1ccc(CO)cc1O[C@@H]1O[C@H](CO)[C@@H](O)[C@H](O)[C@H]1O | inactive
C/C(=C\CCC(C)CCO)C(=O)OC1(C)CCC2C(C(=O)O)=COC(OC3OC(CO)C(O)C(O)C3O)C21 (stereo not given) | inactive [at 17.4 µM]
COc1c2c(c(CO)c3c1C(=O)OC3)OC1(C)CCC3(O)C(C)(C)OC(=O)CCC3(C)C1C2 (stereo not given) | inactive [at 17.4 µM]
COc1cc2occc2c(O[C@@H]2O[C@H](CO)[C@@H](O)[C@H](O)[C@H]2O)c1CCC(=O)O | inactive [at 17.4 µM]

The compounds below were run on NIH3T3 in the same assay as above. Details: MCC and control cell lines, CellTiter-Glo viability, 72 h; at 44.8 µM (top of the series) unless noted.
How it was run: as §1

Compound | outcome
Cn1nnc(-c2ccc(-c3ccc(N4C[C@H](CO)OC4=O)cc3F)cn2)n1 | inactive
CC(=O)OC1C(O)CC2(C)C(CCC(C)C23Cc2c(O)cc(CO)c(C=O)c2O3)C1(C)C (stereo not given) | inactive [at 17.4 µM]
O=C(OC1C=C(CO)C2C(OC3OC(CO)C(O)C(O)C3O)OC=CC12)c1ccc(O)cc1 (stereo not given) | inactive [at 17.4 µM]
COC(=O)CC(O)CC(O)/C=C/c1c(C)ccc2c1C(O)CC(C)C2 (stereo not given) | inactive
COc1cc(O)c2c(c1)C1=C[C@H](O)[C@@H](O)C[C@]1(C)OC2=O | inactive
CC(C)c1ccc(CO)cc1O[C@@H]1O[C@H](CO)[C@@H](O)[C@H](O)[C@H]1O | inactive
CC(=O)O[C@@H]1[C@H](O)[C@@H](O[C@@H]2O[C@@H](C)[C@H](O[C@@H]3OC[C@@H](O)[C@H](O[C@@H]4OC[C@@H](O)[C@H](O)[C@H]4O)[C@H]3O)[C@@H](O[C@@H]3O[C@H](CO)[C@@H](O)[C@H](O)[C@H]3O)[C@H]2O)[C@H](OC(=O)[C@]23CCC(C)(C)C[C@H]2C2=CCC4[C@@]5(C)CC[C@H](O[C@@H]6O[C@H](C(=O)O)[C@@H](O)[C@H](O[C@@H]7OC[C@@H](O)[C@H](O)[C@H]7O)[C@H]6O[C@@H]6O[C@H](CO)[C@H](O)[C@H](O)[C@H]6O)[C@@](C)(C=O)C5CC[C@@]4(C)[C@]2(C)CC3)O[C@@H]1C (stereo not given in full) | inactive [at 4.96 µM]
COC1=CC(=O)CC(C)C12Oc1cc(OC)cc(O)c1C2=O (stereo not given) | inactive
CC(C)=CCc1cc(C(O)C2NC(=O)CNC(=O)C(Cc3c[nH]c4ccccc34)NC(=O)C3CCCN3C(=O)CNC(=O)C(C(C)C)NC(=O)CNC2=O)ccc1O (stereo not given) (cyclo(G[X4]GVGPW); configuration not given here) | inactive [at 9.27 µM]
C/C(=C\CCC(C)CCO)C(=O)OC1(C)CCC2C(C(=O)O)=COC(OC3OC(CO)C(O)C(O)C3O)C21 (stereo not given) | inactive; activator [at 17.4 µM]
CCOc1cc(CC(=O)NC(CC(C)C)c2ccccc2N2CCCCC2)ccc1C(=O)O (stereo not given) | inactive
NC1(C(=O)NC(CCO)c2ccc(Cl)cc2)CCN(c2ncnc3[nH]ccc23)CC1 (stereo not given) | inactive
COC(=O)c1cc(OC)cc(OC)c1C(=O)c1c(OC)cc2c(c1O)C1CCCC(C)(O2)O1 (stereo not given) | inactive [at 17.4 µM]

Each compound was assayed on C33A (assay: Primary qHTS to identify gynecologic anti-cancer compounds using libraries of approved drugs and bioactive compounds (AID 1345084; note: % is set by controls: 0 for no effect and ±100 for the full control effect; nearly all actives have a fitted effect of over 55% in size)). Details: Gynecologic cancer cell panel viability, ATPlite luminescence, 48 h; series mostly up to 57.5 µM; activity change, negative = cytotoxicity: at the top concentration.
How it was run: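 Luminescence from the ATPlite ATP-monitoring reagent indicates viable cell number; lower signal means cytotoxicity. Cells received compound 16 h after seeding and were exposed for 48 h across five concentrations.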

Compound | activity change, negative = cytotoxicity
Cn1nnc(-c2ccc(-c3ccc(N4C[C@H](CO)OC4=O)cc3F)cn2)n1 | -1.96%
CC(=O)OC1CC2C3(C)CCC(OC(=O)CC(=O)O)C(C)(C)C3CCC2(C)C2(C)CCC(C3(C)CCC(=O)O3)C12 (stereo not given) | 14.1% [at 25.3 µM]
COc1cc(O)cc(/C=C/c2ccc(O[C@@H]3O[C@H](CO)[C@@H](O)[C@H](O)[C@H]3O)cc2)c1 | -17.1% [at 25.3 µM]
CC(=O)OC1C(O)CC2(C)C(CCC(C)C23Cc2c(O)cc(CO)c(C=O)c2O3)C1(C)C (stereo not given) | 16.1% [at 25.3 µM]
